Source: PubChem BioAssay
Results filed as inconclusive are left out. The source made the active and inactive calls.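 How the source made its calls, unless noted: active means normalized viability below 100% at a tested concentration; inactive means the rest.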

Experiments:
[1] = growth inhibition of DIPG glioma cells, dose response, cell-based, SU-DIPG-XVII, MIPE5.0, CellTiter-Glo, qHTS (AID 1347060; cut-off not given, nearly all actives have AC50 up to about 26 µM;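 further: cells exposed to compound for 48 hours before viability readout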); conditions: SU-DIPG-XVII viability, CellTiter-Glo ATP luminescence
[2] = growth inhibition of DIPG glioma cells, dose response, cell-based, SU-DIPG-XIII, MIPE5.0, CellTiter-Glo, qHTS (AID 1347064; cut-off not given, nearly all actives have AC50 up to about 23 µM;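 further: cells exposed to compound for 48 hours before the viability read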); conditions: SU-DIPG-XIII viability, CellTiter-Glo ATP luminescence
[3] = viability loss in pontine glioma line – cell-based, SU-DIPG-XXV, MIPE5.0, CellTiter-Glo, qHTS, dose response (AID 1347065; cut-off not given, nearly all actives have AC50 up to about 26 µM;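 further: cells exposed to compound for 48 hours before ATP readout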); conditions: CellTiter-Glo ATP luminescence
[4] = JHH-DIPG-1 glioma cell viability, MIPE5.0 library, CellTiter-Glo luminescence, qHTS (AID 1347067; cut-off not given, nearly all actives have AC50 up to about 26 µM;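 further: cells exposed to compound for 48 hours before readout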); conditions: JHH-DIPG-1 glioma viability, CellTiter-Glo ATP luminescence
[5] = SU-DIPG-XXV glioma cell viability, MIPE5.0 library, qHTS (AID 1347068; cut-off not given, nearly all actives have IC50 up to about 30 µM)
[6] = sensitizers of A549 cells to miR-34 induction, primary screen, imaging, A549 dox-inducible miR-34, nuclei and caspase counts (AID 1347080;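 active means compounds whose cell count with miR-34 switched on is under 0.7 times the count with it off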); conditions: A549 miR-34 inducible, Hoechst nuclei count, 48 h
[7] = survival rescue of mitochondrial mutant cells in low glucose, primary screen, MELAS cybrids, Rieske KO mouse fibroblasts, CellTiter-Glo (AID 1508586;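 active means mean z-score across replicates of 1.96 or higher in either the MELAS or the Rieske mutant cell line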;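 further: z relative to plate mean and SD of compound and empty wells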)
[8] = ovarian cancer cell viability with rucaparib, profiling panel, oncology-focused library, rucaparib conditional (AID 1508598); conditions: patient-derived ovarian cancer cells, CellTiter-Glo viability, 144 h, stronger effect = lower value

CN(NC(=O)CC(=O)NN(C)C(=S)c1ccccc1)C(=S)c1ccccc1
5740: cell count ([6]; measured here: total cells without miR-34 induction)
active: AC50 [1] 18.6 nM | AC50 [2] 9.34 nM | AC50 [3] 18.6 nM | AC50 [4] 5.25 nM | z-score ([7]; MELAS cybrid survival, CellTiter-Glo 48 h, stronger effect = higher value) 2.12 | viability ([8]; at 0.000305 µM, OCI-P5x cells, with rucaparib 20 µM, 100% = cells with rucaparib alone) 83.3% | viability ([8]; at 0.000305 µM, OCI-P5x cells, without rucaparib) 88% | viability ([8]; at 0.00122 µM, OCI-P5x cells, with rucaparib 20 µM, 100% = cells with rucaparib alone) 80.6% | viability ([8]; at 0.00122 µM, OCI-P5x cells, without rucaparib) 75.2% | viability ([8]; at 0.00488 µM, OCI-P5x cells, with rucaparib 20 µM, 100% = cells with rucaparib alone) 82.9% | viability ([8]; at 0.00488 µM, OCI-P5x cells, without rucaparib) 81.1% | viability ([8]; at 0.0195 µM, OCI-P5x cells, with rucaparib 20 µM, 100% = cells with rucaparib alone) 88.5% | viability ([8]; at 0.0195 µM, OCI-P5x cells, without rucaparib) 84.6% | viability ([8]; at 0.0781 µM, OCI-P5x cells, with rucaparib 20 µM, 100% = cells with rucaparib alone) 98.6% | viability ([8]; at 0.0781 µM, OCI-P5x cells, without rucaparib) 81% | viability ([8]; at 0.313 µM, OCI-P5x cells, with rucaparib 20 µM, 100% = cells with rucaparib alone) 96% | viability ([8]; at 0.313 µM, OCI-P5x cells, without rucaparib) 95.1% | viability ([8]; at 1.25 µM, OCI-P5x cells, with rucaparib 20 µM, 100% = cells with rucaparib alone) 82.2% | viability ([8]; at 1.25 µM, OCI-P5x cells, without rucaparib) 97.2% | viability ([8]; at 5 µM, OCI-P5x cells, with rucaparib 20 µM, 100% = cells with rucaparib alone) 99% | viability ([8]; at 5 µM, OCI-P5x cells, without rucaparib) 98%
1.14: fold change ([6]; measured here: relative caspase fold change +Dox/-Dox)
4660: cell count ([6]; measured here: total cells with miR-34 induction, stronger effect = lower value)
inactive: outcome [5] | fold change ([6]; stronger effect = lower value, cell number ratio, induced over uninduced) 0.813 | viability ([8]; at 0.000305 µM, OCI-C5x cells, with rucaparib 10 µM, 100% = cells with rucaparib alone) 121% | viability ([8]; at 0.000305 µM, OCI-C5x cells, without rucaparib) 108% | viability ([8]; at 0.00122 µM, OCI-C5x cells, with rucaparib 10 µM, 100% = cells with rucaparib alone) 135% | viability ([8]; at 0.00122 µM, OCI-C5x cells, without rucaparib) 131% | viability ([8]; at 0.00488 µM, OCI-C5x cells, with rucaparib 10 µM, 100% = cells with rucaparib alone) 143% | viability ([8]; at 0.00488 µM, OCI-C5x cells, without rucaparib) 129% | viability ([8]; at 0.0195 µM, OCI-C5x cells, with rucaparib 10 µM, 100% = cells with rucaparib alone) 151% | viability ([8]; at 0.0195 µM, OCI-C5x cells, without rucaparib) 131% | viability ([8]; at 0.0781 µM, OCI-C5x cells, with rucaparib 10 µM, 100% = cells with rucaparib alone) 140% | viability ([8]; at 0.0781 µM, OCI-C5x cells, without rucaparib) 122% | viability ([8]; at 0.313 µM, OCI-C5x cells, with rucaparib 10 µM, 100% = cells with rucaparib alone) 126% | viability ([8]; at 0.313 µM, OCI-C5x cells, without rucaparib) 133% | viability ([8]; at 1.25 µM, OCI-C5x cells, with rucaparib 10 µM, 100% = cells with rucaparib alone) 125% | viability ([8]; at 1.25 µM, OCI-C5x cells, without rucaparib) 123% | viability ([8]; at 5 µM, OCI-C5x cells, with rucaparib 10 µM, 100% = cells with rucaparib alone) 128% | viability ([8]; at 5 µM, OCI-C5x cells, without rucaparib) 121%
-2.56: z-score ([7]; Rieske KO mouse fibroblast survival, CellTiter-Glo 72 h)
